This note sets out measurements from PubChem BioAssay (Tox21).

Each structure is given as a SMILES string. Values joined by “and” are separate entries in the source; they are usually repeats but may differ in a detail not shown here. Identical values can stand only once. Results filed as inconclusive are left out. More than one record can exist for a structure, and the calls need not agree. Active and inactive are the calls of the source. Unless noted, calls follow the shape of the dose curve; as a rule, active = well fitted curve in the direction sought with a large enough effect in the repeat runs; inconclusive = weak or mixed curves; inactive = no such curve, though single readings can be large; an effect the other way counts as inactive or inconclusive.

In test [1] the target is Thyrotropin-releasing hormone receptor (Homo sapiens) (UniProt P34981). Description: qHTS assay to identify small molecule agonists of the thyrotropin-releasing hormone receptor (TRHR) signaling pathway (AID 1346891; calls by dose curve; also: series mostly up to about 58 µM). The procedure, abridged: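 HEK293 cells expressing TRHR plated 18 h at 37 C/5% CO2, calcium dye-loaded 2 h at 37 C, then compound added (agonist mode); kinetic calcium fluorescence read 3 min at 1 s intervals; 15 concentrations in triplicate.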
Sequence of Thyrotropin-releasing hormone receptor (Homo sapiens) (P34981 whole entry, looked up): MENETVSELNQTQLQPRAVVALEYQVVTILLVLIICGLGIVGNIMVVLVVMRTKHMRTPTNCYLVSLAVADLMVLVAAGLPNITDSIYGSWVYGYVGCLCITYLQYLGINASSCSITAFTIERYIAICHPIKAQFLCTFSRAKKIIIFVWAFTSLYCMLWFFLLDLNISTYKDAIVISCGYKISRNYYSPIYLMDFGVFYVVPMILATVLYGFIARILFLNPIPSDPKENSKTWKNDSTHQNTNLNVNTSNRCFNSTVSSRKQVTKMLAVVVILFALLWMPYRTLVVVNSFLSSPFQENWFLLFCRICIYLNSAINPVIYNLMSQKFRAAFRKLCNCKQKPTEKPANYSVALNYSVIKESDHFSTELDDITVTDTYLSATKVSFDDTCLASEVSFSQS
For orientation: qHTS replaces the single test concentration by a dilution series.

Test [2] in a line: Human pregnane X receptor (PXR) small molecule agonists, qHTS cell viability counter screen (AID 1346977). Also: nearly all actives have a fitted effect of over 50% in size. Also: potency is read from the fitted curve at half-maximal effect. The method in brief: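 PXR-Luc HepG2 cells (2,000/well, 5% charcoal-stripped FBS) preincubated 5 hr, then exposed to compounds 24 hr at 37 C. Viability read in the same wells by CellTiter-Fluor fluorescence, reagent added at 23 hr, 1 hr incubation.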
Test [3] can be described thus: Caspase-3/7 induction in HepG2 cells by small molecules, qHTS assay (AID 1346978). Also: nearly all actives have a fitted effect of over 15% in size. The method in brief: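 Wild-type HepG2 cells (2,000/well) were settled 5 h at 37 C, 5% CO2, then exposed to compounds in DMSO for 17 h. Caspase-3/7 activity was read by luminescence 30 min after adding Caspase-Glo 3/7 reagent at room temperature.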
Test [4] is described as follows: Caspase-3/7 induction in CHO-K1 cells by small molecules, qHTS cell viability counter screen (AID 1346979). Also: nearly all actives have a fitted effect of over 35% in size. Also: potency is read from the fitted curve at half-maximal effect. The method in brief: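 Wild-type CHO-K1 cells (1,500/well) treated with compound after 5 h plating; after 16 h at 37C, viability read as CellTiter-Fluor fluorescence following 1 h reagent incubation, in the same wells as the caspase read.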
The nature of test [5]: Caspase-3/7 induction in HepG2 cells by small molecules, qHTS cell viability counter screen (AID 1346981). Also: nearly all actives have a fitted effect of over 30% in size. Also: potency is read from the fitted curve at half-maximal effect. The procedure, abridged:
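Treatment of HepG2 cells with DMSO-delivered compounds ran 16 hr at 37 C following a 5-hr pre-incubation of 2,000 cells/well. CellTiter-Fluor fluorescence, read after 1 hr, served as the viability measure in a qHTS format.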

The target of test [6] is Nuclear receptor subfamily 1 group I member 2 (Homo sapiens) (UniProt O75469). Description: Human pregnane X receptor (PXR) small molecule agonists, qHTS assay (AID 1346982). Also: nearly all actives have a fitted effect of over 35% in size. Also: potency is read from the fitted curve at half-maximal effect. The procedure, abridged: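 Stable HepG2 line reporting PXR-mediated CYP3A4 expression via luciferase. Treatment: 24 hr with compounds in DMSO at 37 C. Detection: ONE-Glo luminescence.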
Sequence of Nuclear receptor subfamily 1 group I member 2 (Homo sapiens) (O75469 whole entry, looked up): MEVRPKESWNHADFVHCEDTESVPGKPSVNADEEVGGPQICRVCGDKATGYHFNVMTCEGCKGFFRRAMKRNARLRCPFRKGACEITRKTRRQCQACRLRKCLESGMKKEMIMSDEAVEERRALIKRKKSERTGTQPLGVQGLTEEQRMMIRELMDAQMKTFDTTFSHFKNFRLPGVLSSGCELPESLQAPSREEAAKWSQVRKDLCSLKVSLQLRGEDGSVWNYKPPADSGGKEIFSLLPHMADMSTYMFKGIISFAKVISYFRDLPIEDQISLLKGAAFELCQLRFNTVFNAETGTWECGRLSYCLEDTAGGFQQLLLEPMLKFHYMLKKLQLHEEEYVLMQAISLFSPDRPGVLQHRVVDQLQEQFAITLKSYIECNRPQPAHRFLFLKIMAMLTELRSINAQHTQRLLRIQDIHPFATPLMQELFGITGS
Test [7] addresses Nuclear receptor subfamily 1 group I member 2 (Rattus norvegicus) (UniProt Q9R1A7). Description: Rat pregnane X receptor (rPXR) activation by small molecules, qHTS assay (AID 1346983). Also: nearly all actives have a fitted effect of over 20% in size. The following applies: rPXR luciferase reporter cells, One-Glo luminescence, 24 h; max activation: stronger effect = higher value. The procedure, abridged: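 Cell-based rPXR luciferase reporter assay, 2,000 cells per well, rested 5hr at 37 C before compound addition in DMSO, then 24 hr at 37 C. One-Glo reagent was added and luminescence read after 30 min at room temperature.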

For test [8], the target named is Nuclear receptor subfamily 1 group I member 2 (Homo sapiens) (UniProt O75469). Description: CYP3A4 induction through human pregnane X receptor (PXR) by small molecules, qHTS assay (AID 1346984). Also: nearly all actives have a fitted effect of over 40% in size. The method in brief:
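After 24 h at 37C with compound, DPX-2 cells (HepG2, co-transfected PXR response element and CYP3A4 promoter-luciferase) got 3uM final P450-Glo Luciferin-IPA for 3 h; One-Glo luminescence followed.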

Test [9] shares this target. Description: Human pregnane X receptor (PXR) activation by small molecules, qHTS assay (AID 1346985). Also: nearly all actives have a fitted effect of over 40% in size. Also: potency is read from the fitted curve at half-maximal effect. The method in brief:
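DPX-2 cells (HepG2 co-transfected with a PXR response element and a CYP3A4-promoter luciferase construct) were seeded at 2,000 per well, rested 5 hr at 37C, then exposed to DMSO-dissolved compounds for 24 hr. Activation was read as luciferase luminescence.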

For test [10], the target named is Acetylcholinesterase (Homo sapiens) (UniProt P22303). Description: Acetylcholinesterase (AChE) small molecule antagonists: colormetric cell-based qHTS assay (AID 1347395; calls by dose curve; also: nearly all actives have a fitted effect of over 30% in size). The procedure, abridged:
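SH-SY5Y cells attached overnight, exposed to compound 30 min at 37 C, then given DTNB/acetylthiocholine; after 90 min at 37 C, colorimetric thiocholine read gives cellular AChE activity.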

The target is the same in test [11]. Description: Acetylcholinesterase (AChE) small molecule antagonists: enzyme-based qHTS assay (AID 1347397; calls by dose curve; also: nearly all actives have a fitted effect of over 55% in size). The following applies: Potency: AChE enzyme activity inhibition. The procedure, abridged: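 Tox21 library chemicals are tested in qHTS format against recombinant human AChE. The enzyme, dispensed at 50 mU/mL, sits with compound for 30 min at room temperature. A DTNB–acetylthiocholine cocktail follows, and colour is read after 10 min.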

The target is the same in test [12]. Description: Acetylcholinesterase (AChE) small molecule antagonists: fluorescence cell-based qHTS assay (AID 1347398; calls by dose curve; also: nearly all actives have a fitted effect of over 50% in size). The conditions noted are these: Potency: AChE activity. The method in brief: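 Cellular AChE inhibition: SH-SY5Y cells treated with test chemical for 30 min at 37 C, then acetylthiocholine hydrolysis followed over 40 min at room temperature via thiocholine-reactive Thiolite Green fluorescence (490/520 nm).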

The target is the same in test [13]. Description: Acetylcholinesterase (AChE) small molecule antagonists: enzyme-based qHTS assay with human liver microsomes (AID 1347399; calls by dose curve; also: nearly all actives have a fitted effect of over 60% in size). The conditions noted are these: Potency: qHTS inhibition. The method in brief: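 Recombinant human AChE (50 mU/mL in the enzyme mix) and human liver microsomes (0.25 mg/mL final) were preincubated with compound and NADPH (0.25 mg/mL final) for 30 min at 37 C. Acetylthiocholine/DTNB was then added; thiocholine was read colorimetrically after 10 min at room temperature.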

Test [14] addresses Cytochrome P450 2D6 (Homo sapiens) (UniProt P10635). Description: Cytochrome P450 Family 2 Subfamily D Member 6 (CYP2D6) small molecule antagonists: luciferase reporter qHTS assay (AID 1671196). Also: nearly all actives have a fitted effect of over 50% in size. Also: potency is read from the fitted curve at half-maximal effect. The method in brief: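 Chemicals tested for interference with CYP2D6 activity; proluciferin substrate, NADPH regeneration, 1 h at room temperature, luminescent detection.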
For orientation: Reporter assays use an easily measured gene product as a stand-in for the process of interest.

For test [15], the target named is Cytochrome P450 2C19 (Homo sapiens) (UniProt P33261). Description: Cytochrome P450 Family 2 Subfamily C Member 19 (CYP2C19) small molecule antagonists: luciferase reporter qHTS assay (AID 1671197). Also: nearly all actives have a fitted effect of over 65% in size. Also: potency is read from the fitted curve at half-maximal effect. The method in brief:
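Enzyme-substrate mix with proluciferin substrate (P450-Glo CYP2C19 system) preincubated with compounds 10 min at room temperature; NADPH regeneration solution added, 37C for 1 h; detection reagent stops reaction, luminescence read after 20 min. Ketoconazole positive control.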

Test [16] concerns the target Cytochrome P450 2C9 (Homo sapiens) (UniProt P11712). Description: Cytochrome P450 Family 2 Subfamily C Member 9 (CYP2C9) small molecule antagonists: luciferase reporter qHTS assay (AID 1671198). Also: nearly all actives have a fitted effect of over 50% in size. Also: potency is read from the fitted curve at half-maximal effect. The method in brief: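 CYP2C9 activity was measured with a P450-Glo proluciferin substrate. Enzyme–substrate mix was held with compound for 10 min at room temperature, then NADPH regeneration solution was added for 1 h at 37C. Luciferin product was read as luminescence.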

The target in test [17] is Cytochrome P450 1A2 (Homo sapiens) (UniProt P05177). Description: Cytochrome P450 Family 1 Subfamily A Member 2 (CYP1A2) small molecule antagonists: luciferase reporter qHTS assay (AID 1671199). Also: nearly all actives have a fitted effect of over 50% in size. Also: potency is read from the fitted curve at half-maximal effect. The procedure, abridged:
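Read-out is luminescence from luciferin detection reagent (20 min) proportional to CYP1A2 activity; compounds in DMSO preincubated 10 min with enzyme and proluciferin substrate, then NADPH regeneration solution, 1 h, room temperature.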

For test [18], the target named is Voltage-gated inwardly rectifying potassium channel KCNH2 (Homo sapiens) (UniProt Q12809). Description: Human Ether-a-go-go-Related Gene (hERG) channel small molecule antagonists: fluorescence cell-based qHTS assay (AID 1671200). The method in brief:
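hERG-U2OS cells plated overnight at 37 C, loaded with FluxOR II dye 1 h at RT in dark; after 10 min, thallium stimulus added. Fluorescence (480/540 nm) read kinetically for 2 min at 1 s intervals.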

The target of test [19] is Cytochrome P450 3A4 (Homo sapiens) (UniProt P08684). Description: Cytochrome P450 Family 3 Subfamily A Member 4 (CYP3A4) small molecule antagonists: luciferase reporter qHTS assay (AID 1671201). The procedure, abridged:
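P450-Glo CYP3A4 luminescent assay: compounds preincubated 10 min at room temperature with enzyme and proluciferin substrate, NADPH regeneration added, 1 h room-temperature reaction, stopped with luciferin detection reagent; luminescence read after 20 min. Ketoconazole positive control.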
% is scaled to controls: 0 for no effect and ±100 for the full control effect.

Sequence of Cytochrome P450 2C9 (Homo sapiens) (P11712 whole entry, looked up): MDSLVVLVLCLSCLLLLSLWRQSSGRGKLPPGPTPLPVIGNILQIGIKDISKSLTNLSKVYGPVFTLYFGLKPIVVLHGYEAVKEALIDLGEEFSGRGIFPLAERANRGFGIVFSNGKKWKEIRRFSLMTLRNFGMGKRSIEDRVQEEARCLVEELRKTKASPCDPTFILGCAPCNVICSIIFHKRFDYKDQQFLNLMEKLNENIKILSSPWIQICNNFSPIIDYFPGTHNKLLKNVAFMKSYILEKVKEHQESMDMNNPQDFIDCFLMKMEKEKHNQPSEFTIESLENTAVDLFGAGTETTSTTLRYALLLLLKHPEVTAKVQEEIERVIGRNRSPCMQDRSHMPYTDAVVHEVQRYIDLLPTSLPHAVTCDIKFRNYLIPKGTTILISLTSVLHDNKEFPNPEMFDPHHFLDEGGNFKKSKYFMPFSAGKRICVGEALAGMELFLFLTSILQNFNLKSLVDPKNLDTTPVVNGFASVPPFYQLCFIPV
Sequence of Voltage-gated inwardly rectifying potassium channel KCNH2 (Homo sapiens) (Q12809 whole entry, looked up): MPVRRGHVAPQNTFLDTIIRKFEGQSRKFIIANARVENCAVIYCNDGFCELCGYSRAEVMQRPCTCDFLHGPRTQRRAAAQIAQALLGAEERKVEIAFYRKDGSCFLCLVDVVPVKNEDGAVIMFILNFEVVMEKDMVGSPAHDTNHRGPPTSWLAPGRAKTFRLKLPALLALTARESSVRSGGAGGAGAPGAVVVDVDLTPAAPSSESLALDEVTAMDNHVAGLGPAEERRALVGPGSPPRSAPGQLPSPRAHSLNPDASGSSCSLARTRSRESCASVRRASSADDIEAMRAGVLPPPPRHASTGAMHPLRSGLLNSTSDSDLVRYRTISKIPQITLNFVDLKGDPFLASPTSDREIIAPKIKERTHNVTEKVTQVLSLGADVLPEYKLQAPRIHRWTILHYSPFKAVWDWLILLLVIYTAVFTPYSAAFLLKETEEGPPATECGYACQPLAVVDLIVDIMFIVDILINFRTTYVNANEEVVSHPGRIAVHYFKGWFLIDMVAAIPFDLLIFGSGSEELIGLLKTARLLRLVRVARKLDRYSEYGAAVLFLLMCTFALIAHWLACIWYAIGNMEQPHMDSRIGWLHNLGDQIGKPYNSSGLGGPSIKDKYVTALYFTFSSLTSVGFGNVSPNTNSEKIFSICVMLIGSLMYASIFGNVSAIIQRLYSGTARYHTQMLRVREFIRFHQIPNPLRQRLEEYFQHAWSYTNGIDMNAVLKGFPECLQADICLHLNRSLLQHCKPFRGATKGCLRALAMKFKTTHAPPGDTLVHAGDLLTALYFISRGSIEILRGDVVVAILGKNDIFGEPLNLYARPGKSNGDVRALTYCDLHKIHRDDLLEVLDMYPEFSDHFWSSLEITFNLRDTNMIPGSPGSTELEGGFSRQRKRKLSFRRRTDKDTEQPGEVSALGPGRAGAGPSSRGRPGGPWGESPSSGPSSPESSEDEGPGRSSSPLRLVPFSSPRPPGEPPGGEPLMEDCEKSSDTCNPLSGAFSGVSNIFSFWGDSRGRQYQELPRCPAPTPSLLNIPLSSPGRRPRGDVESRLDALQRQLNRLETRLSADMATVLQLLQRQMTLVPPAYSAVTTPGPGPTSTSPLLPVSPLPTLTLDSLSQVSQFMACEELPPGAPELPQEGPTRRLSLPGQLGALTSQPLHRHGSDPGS
Sequence of Acetylcholinesterase (Homo sapiens) (P22303 whole entry, looked up): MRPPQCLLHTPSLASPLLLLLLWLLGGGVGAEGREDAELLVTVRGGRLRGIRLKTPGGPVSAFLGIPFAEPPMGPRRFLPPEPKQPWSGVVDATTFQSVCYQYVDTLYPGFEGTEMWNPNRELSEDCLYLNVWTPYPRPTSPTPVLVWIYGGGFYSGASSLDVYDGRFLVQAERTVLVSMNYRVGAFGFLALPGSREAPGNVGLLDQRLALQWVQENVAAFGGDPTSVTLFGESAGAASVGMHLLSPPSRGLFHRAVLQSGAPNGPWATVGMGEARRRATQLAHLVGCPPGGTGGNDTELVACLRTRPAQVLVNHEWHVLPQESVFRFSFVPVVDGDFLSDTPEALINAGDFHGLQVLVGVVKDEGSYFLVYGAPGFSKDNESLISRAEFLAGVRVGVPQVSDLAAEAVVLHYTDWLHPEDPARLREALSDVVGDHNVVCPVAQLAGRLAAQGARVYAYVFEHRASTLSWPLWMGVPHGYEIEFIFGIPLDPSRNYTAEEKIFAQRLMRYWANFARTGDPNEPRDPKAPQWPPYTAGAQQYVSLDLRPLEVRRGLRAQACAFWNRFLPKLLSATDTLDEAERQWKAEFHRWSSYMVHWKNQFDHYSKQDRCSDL
Sequence of Cytochrome P450 2C19 (Homo sapiens) (P33261 whole entry, looked up): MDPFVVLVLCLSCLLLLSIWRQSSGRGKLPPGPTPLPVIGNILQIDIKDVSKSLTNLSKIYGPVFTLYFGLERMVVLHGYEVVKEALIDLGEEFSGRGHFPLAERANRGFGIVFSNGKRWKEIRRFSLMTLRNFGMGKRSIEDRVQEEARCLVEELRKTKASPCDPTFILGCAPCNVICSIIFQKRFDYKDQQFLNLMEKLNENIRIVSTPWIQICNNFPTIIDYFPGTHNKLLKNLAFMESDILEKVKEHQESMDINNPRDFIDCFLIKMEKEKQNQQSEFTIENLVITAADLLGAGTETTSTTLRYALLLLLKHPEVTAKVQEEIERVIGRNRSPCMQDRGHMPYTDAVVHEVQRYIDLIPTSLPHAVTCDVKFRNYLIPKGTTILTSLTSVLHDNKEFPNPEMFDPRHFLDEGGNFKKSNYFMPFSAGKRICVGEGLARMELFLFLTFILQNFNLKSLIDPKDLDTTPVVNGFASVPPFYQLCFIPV
Sequence of Cytochrome P450 1A2 (Homo sapiens) (P05177 whole entry, looked up): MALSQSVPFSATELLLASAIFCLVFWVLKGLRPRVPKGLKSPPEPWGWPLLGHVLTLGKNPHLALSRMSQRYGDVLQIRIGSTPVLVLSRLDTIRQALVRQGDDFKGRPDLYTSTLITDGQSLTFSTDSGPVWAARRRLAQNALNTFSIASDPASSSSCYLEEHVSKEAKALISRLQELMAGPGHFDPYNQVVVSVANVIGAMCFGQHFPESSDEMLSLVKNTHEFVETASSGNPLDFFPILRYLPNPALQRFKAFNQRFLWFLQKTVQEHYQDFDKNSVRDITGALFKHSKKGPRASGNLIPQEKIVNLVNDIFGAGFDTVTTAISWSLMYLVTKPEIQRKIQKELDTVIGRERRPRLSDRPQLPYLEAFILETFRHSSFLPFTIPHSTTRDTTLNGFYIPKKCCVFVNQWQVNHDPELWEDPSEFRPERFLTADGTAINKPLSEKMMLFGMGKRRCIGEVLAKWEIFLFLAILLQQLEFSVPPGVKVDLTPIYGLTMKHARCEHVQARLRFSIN
Sequence of Cytochrome P450 2D6 (Homo sapiens) (P10635 whole entry, looked up): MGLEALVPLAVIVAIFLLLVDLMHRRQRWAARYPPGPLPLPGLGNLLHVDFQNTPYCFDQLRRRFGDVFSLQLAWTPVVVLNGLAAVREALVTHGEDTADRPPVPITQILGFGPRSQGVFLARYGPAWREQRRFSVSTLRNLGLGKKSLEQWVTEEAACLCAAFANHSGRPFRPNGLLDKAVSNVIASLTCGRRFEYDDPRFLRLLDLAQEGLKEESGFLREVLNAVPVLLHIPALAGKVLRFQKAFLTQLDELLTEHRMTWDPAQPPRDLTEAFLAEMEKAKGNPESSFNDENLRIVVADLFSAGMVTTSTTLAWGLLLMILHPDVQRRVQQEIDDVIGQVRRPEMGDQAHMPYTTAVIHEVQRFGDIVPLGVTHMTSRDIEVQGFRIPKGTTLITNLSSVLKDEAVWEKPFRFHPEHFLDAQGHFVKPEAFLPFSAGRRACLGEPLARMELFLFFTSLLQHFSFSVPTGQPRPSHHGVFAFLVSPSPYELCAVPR

In the case of `Oc1c(Br)cc(Br)cc1Br`, the compound was classed as inactive in [1] and in [3]. The Potency result in test [2], in test [4], in test [5], in test [8], in test [9] and in test [10] was “inactive” each time. Also, the Potency result in test [11], in test [12], in test [13], in [14], in test [15] and in test [18] was “inactive” throughout. Besides, the Potency result in [19] is “inactive”. In addition, the Potency in test [6] is 68.7 µM (active) and 61.1 µM (active) and inactive; in test [16], 63.4 µM (active) and 39.9 µM (active) and inactive; in [17], 35.7 µM (active) and 63.3 µM (active) and inactive. In test [7], the max activation is -2.81% (inactive).
For the compound `Nc1ccc(N)cc1`, the result in test [1] and in test [3] was inactive. Besides, the Potency in test [2] is 54.5 µM (active) and inactive; in [4], 48.8 µM (active) and 54.5 µM (active); in [5] it was 54.5 µM (active) and inactive; in test [6] it was 54.5 µM (active) [middle of 4 runs]; in test [9], 25.1 µM (active); in [14] it was 39.9 µM (active). Besides, the Potency was 34.7 µM (active) [middle of 4 runs] in test [15]; 11.3 µM (active) and 28.3 µM (active) and 8.71 µM (active) in test [16]. The Potency result in test [18] is “inactive”.
As for `N#Cc1cccc(C#N)c1`, the compound was called inactive in test [1] and in test [3]. For the same compound, the Potency result in [2], in [4], in test [5], in test [6], in test [10] and in [11] was “inactive” in each case. In addition, the Potency entry in [12], in [13], in test [15], in test [16], in [17] and in [18] was “inactive” throughout. Besides, the Potency entry in test [19] is “inactive”. Besides, in test [14], the Potency was 31.2 µM (active) and inactive.
For `COC(C)(C)CCCC(C)C/C=C/C(C)=C/C(=O)OC(C)C` (stereo not given), the call in test [1] and in [3] was inactive. The Potency entry in [2], in test [4], in test [5], in test [8], in [10] and in [11] was “inactive” in each case. Moreover, the Potency entry in test [12], in [13], in test [14], in [17], in [18] and in [19] was “inactive” throughout. In addition, the Potency in [6] was 47.8 µM (active); in test [9], 11.2 µM (active); in test [15], 24.5 µM (active); in [16] it was 62.2 µM (active) and 17.4 µM (active). Also, in test [7], the max activation is -0.367% (inactive).
As to `Cc1cccc(C)c1N`, the compound was classed as inactive in test [1] and in test [3]. In addition, the Potency result in test [2], in [4], in test [5], in test [6], in test [11] and in test [12] was “inactive” in each case. Further, the Potency entry in test [13], in [15], in test [16], in test [17], in test [18] and in [19] was “inactive” throughout. The Potency in [14] is 11.1 µM (active) and inactive.
Consider `CC12CC1(C)C(=O)N(c1cc(Cl)cc(Cl)c1)C2=O` (stereo not given), for which the outcome in [1] and in test [3] was inactive. The Potency result in test [2], in test [4], in test [5], in test [10], in test [11] and in test [12] was “inactive” throughout. Further, the Potency entry in test [13], in test [14], in test [18] and in test [19] was “inactive” each time. Also, the Potency in test [6] was 60.9 µM (active) and 24.3 µM (active); in test [15], 22.4 µM (active); in [17] it was 9.99 µM (active) and 14.2 µM (active).
